Among the data in PubChem BioAssay (NCI) are growth values, retold here.

This is part of a sample that, as a whole, favours compounds with a hit. Of some 83,000 tested, about 20% had one in any assay.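 Percent growth is the endpoint: 0 to 100 indicates growth inhibition (40 means 60% inhibition), 0 means no net growth, and negative values indicate cell death.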 Values without a mark were called inactive. Activity calls are given as the source filed them. Rule for the calls: active = growth percent below 10; inactive = the rest.

Test systems include SR leukemia; RPMI-8226 leukemia; OVCAR-8 ovarian; OVCAR-5 ovarian; OVCAR-4 ovarian; SK-OV-3 ovarian; IGROV1 ovarian; HS 578T breast; NCI/ADR-RES ovarian; T-47D breast; BT-549 breast; MDA-MB-435 melanoma; SW-620 colon; MCF7 breast; HCT-116 colon; HCC-2998 colon; KM12 colon.
What all share (assay): NCI-60 one-dose screen, 48 h (100 = growth as untreated, 0 = no growth, -100 = all killed)
Conditions in all cases: 10 µM unless noted

For the compound `COc1ccc(-c2nnc(/N=C3/C(=O)Nc4ccc(Br)cc43)o2)cc1`, the growth is 97.8% with SR leukemia; 96.2% with RPMI-8226 leukemia; 99.9% in the assay with OVCAR-8 ovarian; 107% in the assay with OVCAR-5 ovarian; 101% with OVCAR-4 ovarian; 108% in the assay with SK-OV-3 ovarian. The growth in the assay with IGROV1 ovarian was 91.9%; with HS 578T breast, 116%; in the assay with NCI/ADR-RES ovarian it was 102%; with T-47D breast, 104%; in the assay with BT-549 breast, 103%; in the assay with MDA-MB-435 melanoma, 94.7%. The growth is 100% with SW-620 colon; 78.8% in the assay on MCF7 breast; 101% with HCT-116 colon; 115% in the assay with HCC-2998 colon; 89.7% in the assay with KM12 colon.

`O=C1c2c(c3c4cccnc4[nH]c3c3ccc4ccccc4c23)C(=O)N1CCN1CCCCC1`: the growth in the assay with SR leukemia is 15.4%; in the assay on RPMI-8226 leukemia, 70.3%; in the assay with OVCAR-8 ovarian, 49.5%; in the assay with OVCAR-5 ovarian, 88.6%; in the assay with OVCAR-4 ovarian it was 95.2%; with SK-OV-3 ovarian, 62.9%. Besides, the growth in the assay with IGROV1 ovarian was 42.8%; with HS 578T breast it was 105%; in the assay on NCI/ADR-RES ovarian, 41.2%; in the assay with T-47D breast it was 46.4%; in the assay with BT-549 breast it was 84.4%; with MDA-MB-435 melanoma, 69%. In addition, the growth in the assay with SW-620 colon was 41.3%; in the assay with MCF7 breast, 14.5%; in the assay with HCT-116 colon, 36.9%; in the assay on HCC-2998 colon, 70%; in the assay on KM12 colon, 99.6%.

Regarding `CC(C)c1nn(-c2ccccc2)c(N2CCCCC2)c1/C=N/NC(N)=S`, the growth in the assay on SR leukemia is 88.8%; with RPMI-8226 leukemia it was 78.2%; with OVCAR-8 ovarian, 97.1%; in the assay with OVCAR-5 ovarian, 98.7%; in the assay on OVCAR-4 ovarian, 72.4%; in the assay on SK-OV-3 ovarian, 106%. Further, the growth in the assay on IGROV1 ovarian was 83.9%; in the assay on HS 578T breast, 103%; in the assay with NCI/ADR-RES ovarian it was 86.9%; in the assay with T-47D breast it was 66.8%; with BT-549 breast it was 85.2%; with MDA-MB-435 melanoma, 97.5%. Also, the growth in the assay with SW-620 colon is 101%; with MCF7 breast, 75.7%; in the assay on HCT-116 colon, 79.1%; in the assay on HCC-2998 colon, 105%; in the assay with KM12 colon, 103%.

Regarding `CCN1C(=O)N(CC)C2SC(N/N=C/c3ccccc3)=NC21` (stereo unspecified), the growth in the assay on SR leukemia was 18.6%; in the assay with RPMI-8226 leukemia, 21.2%; in the assay with OVCAR-8 ovarian, 8.59% (active); with OVCAR-5 ovarian, 51.6%; with OVCAR-4 ovarian, 71.6%; in the assay with SK-OV-3 ovarian it was 38.3%. Moreover, the growth in the assay with IGROV1 ovarian is 28%; in the assay with HS 578T breast, 15.8%; with NCI/ADR-RES ovarian it was 3.93% (active); in the assay with T-47D breast it was 64.8%; with BT-549 breast, -19.9% (active); with MDA-MB-435 melanoma it was -10.2% (active). Moreover, the growth was 22.5% in the assay on SW-620 colon; 18.6% in the assay with MCF7 breast; 14.2% with HCT-116 colon; 12.7% in the assay on HCC-2998 colon; 13.3% in the assay with KM12 colon.

With `O=C1Nc2ccc(Cl)cc2/C1=C/c1ccc(OCc2ccc(F)cc2)cc1`, the growth is 101% with SR leukemia; 69.8% with RPMI-8226 leukemia; 98.5% in the assay on OVCAR-8 ovarian; 94% with OVCAR-5 ovarian; 97.5% in the assay on OVCAR-4 ovarian; 101% in the assay on SK-OV-3 ovarian. In addition, the growth was 100% with IGROV1 ovarian; 101% in the assay with HS 578T breast; 80.5% with NCI/ADR-RES ovarian; 102% in the assay on T-47D breast; 107% with BT-549 breast; 93% with MDA-MB-435 melanoma. The growth in the assay with SW-620 colon was 102%; with MCF7 breast, 84.6%; with HCT-116 colon, 88.5%; in the assay with HCC-2998 colon it was 102%; in the assay with KM12 colon, 98.8%.

With `NS(=O)(=O)c1ccc(Nc2nc(N/N=C/c3ccc([N+](=O)[O-])cc3)nc(Nc3ccccc3)n2)cc1`, the growth in the assay on SR leukemia was 15.6%; with RPMI-8226 leukemia, 43.3%; with OVCAR-8 ovarian it was 33.2%; in the assay on OVCAR-5 ovarian it was 82%; in the assay on OVCAR-4 ovarian, 55.8%; in the assay on SK-OV-3 ovarian it was 67.8%. For the same compound, the growth with IGROV1 ovarian was 52.1%; with HS 578T breast, 53.5%; with NCI/ADR-RES ovarian it was 93.3%; in the assay on T-47D breast, 14.1%; in the assay on BT-549 breast, 18.5%; in the assay on MDA-MB-435 melanoma it was 33.2%. The growth was 18.2% in the assay with SW-620 colon; 9.76% (active) in the assay with MCF7 breast; 16.5% in the assay with HCT-116 colon; 19.6% in the assay on HCC-2998 colon; 37.5% in the assay with KM12 colon.

As for `CC(=O)Oc1ccc(CCN2C(=O)CSC2=S)cc1`, the growth in the assay with SR leukemia is 68.9%; in the assay with RPMI-8226 leukemia it was 37.6%; with OVCAR-8 ovarian it was 103%; with OVCAR-5 ovarian it was 97.9%; with OVCAR-4 ovarian it was 93.8%; in the assay with SK-OV-3 ovarian, 113%. In addition, the growth was 103% with IGROV1 ovarian; 100% with HS 578T breast; 96.4% in the assay on NCI/ADR-RES ovarian; 41.2% in the assay with T-47D breast; 95.9% in the assay on BT-549 breast; 69.2% in the assay on MDA-MB-435 melanoma. The growth with SW-620 colon was 47.1%; with MCF7 breast it was 33.3%; in the assay on HCT-116 colon, 75.6%; with HCC-2998 colon it was 108%; in the assay with KM12 colon it was 22.3%.

With `Cc1ccc(NC(=O)c2cc(/C=C/C(=O)NO)cc(C(F)(F)F)c2)cc1Nc1nccc(-c2cccnc2)n1`, the growth is 4.9% (active) with SR leukemia; -13% (active) in the assay on RPMI-8226 leukemia; -12.2% (active) in the assay on OVCAR-8 ovarian; 17.4% in the assay with OVCAR-5 ovarian; 23% in the assay with OVCAR-4 ovarian; -38.3% (active) in the assay on SK-OV-3 ovarian. Moreover, the growth in the assay on IGROV1 ovarian was 2.46% (active); in the assay with HS 578T breast, -14.5% (active); with NCI/ADR-RES ovarian, 87.8%; in the assay with T-47D breast, -5.93% (active); in the assay with BT-549 breast, -15.3% (active); in the assay on MDA-MB-435 melanoma it was -2.82% (active). For the same compound, the growth with SW-620 colon was -38.8% (active); in the assay with MCF7 breast it was -17.5% (active); in the assay on HCT-116 colon, -12.9% (active); in the assay with HCC-2998 colon it was -0.0369% (active); in the assay on KM12 colon it was 16.4%.
